Activity calls are given as the source filed them. Calls come from the whole dose curve; as a rule, active = well fitted curve in the direction sought with a large enough effect in the repeat runs; inconclusive = weak or mixed curves; inactive = flat fitted curve, though single readings scatter.
Experiment: qHTS assay to test for compound auto fluorescence at 590 nm (red) in HEK293 cell free culture (AID 720683)
Conditions: cell-free medium autofluorescence, Ex540/Em590 red; series mostly up to 91.3 µM; fluorescence, % of fluorescent control: at the top concentration
Description: U.S. Tox21 Program National Center for Advancing Translational Sciences [NCATS] NIH Chemical Genomics Center [NCGC] U.S. Environmental Protection Agency [EPA] National Institutes of Environmental Health Sciences [NIEHS] National Toxicology Program [NTP] U.S. Food and Drug Administration [FDA] Tox21 Assay Overview: Compound auto fluorescence often interferes with screening of the compound library against various biological targets and signaling pathways. Some of these compounds may have fluorophoric properties. Such properties may interfere with the assay outputs resulting in false positives and/or negatives. To decrease such complications and ensure the compound activities are relevant in terms of biological response, the Tox21 10K compound library was screened for auto fluorescence. From the fluorophores used as reporter signals in our screening assays, the auto fluorescence equivalencies of compounds against three fluorophores have been evaluated: Triamterene, Fluorescein and Rose Bengal sodium for blue, green and red fluorescence, respectively. The fluorescence intensities were measured using Excitation/Emission wavelengths at 405/460nm, 485/535nm and 540/590nm for blue, green and red labels, respectively. This assay includes the red fluorescence data.
Tox21 Assay Protocol Summary: 5 uL of culture medium (DMEM containing 10% FBS) per well was dispensed into black wall/clear bottom 1536-well plates using a Multidrop Combi Dispenser (ThermoFisher Scientific, Waltham, MA). After 23 nL compound or DMSO vehicle was transferred into assay plate by a pintool work station (Kalypsys, San Diego, CA), fluorescence intensities in the assay plates were measured by an Envision (PerkinElmer, Shelton, CT) plate reader using three labels for measuring blue, green and red fluorescence at […] 460, 535 and 590nm respectively.
In the case of `CC(C)C(=O)OCCc1ccccc1`, the “fluorescence, % of fluorescent control” value is reported as -0.0757% (inactive).
In the case of `O=S(=O)(O)c1ccc2cc(O)c(S(=O)(=O)O)cc2c1`, the “fluorescence, % of fluorescent control” value is reported as 0.0315% (inactive).
For `CC1=CCC(C(C)C)=CC1`, the “fluorescence, % of fluorescent control” value was 0.0087% (inactive).
With `BrCc1cccc(Oc2ccccc2)c1` the “fluorescence, % of fluorescent control” value was -0.106% (inactive).
In the case of `O=C(O)c1cc(Br)c(O)c(Br)c1`, the “fluorescence, % of fluorescent control” value is reported as 0.488% (inactive).
For `CC(C)=O`, the outcome was “inactive”.
For `CCCCCOC(=O)CCC`, the “fluorescence, % of fluorescent control” value was 0.0055% (inactive).
For `CCCCCCOc1ccccc1C(N)=O`, the “fluorescence, % of fluorescent control” value was 0.221% [at 46 µM] (inactive).
With `CCCCCCOC(=O)CC` the “fluorescence, % of fluorescent control” value was -0.0141% (inactive).
In the case of `C[Si](C)=O`, the fluorescence, % of fluorescent control is reported as -0.414% [at 9.17 µM] (inactive).
For `CC(=O)/C=C/C1C(C)=CCC(C)C1(C)C` (stereo not given), the “fluorescence, % of fluorescent control” value was -0.0787% (inactive).
In the case of `Cc1cc(Cl)c(C)cc1Cl`, the “fluorescence, % of fluorescent control” value is reported as 0.244% (inactive).
In the case of `CC(=O)N[C@@H](CCC(=O)O)C(=O)O`, the “fluorescence, % of fluorescent control” value is reported as 0.141% [at 46 µM] (inactive).
For `CC1(C)S[C@@H]2[C@H](N=CN3CCCCCC3)C(=O)N2[C@H]1C(=O)O`, the “fluorescence, % of fluorescent control” value was 0.0424% [at 46 µM] (inactive).
With `CCCN1C[C@H](CSC)C[C@@H]2c3cccc4[nH]cc(c34)C[C@H]21` the “fluorescence, % of fluorescent control” value was 0.437% [at 46 µM] (inactive).
In the case of `O=C(OCC(COC(=O)c1cccnc1)(COC(=O)c1cccnc1)COC(=O)c1cccnc1)c1cccnc1`, the “fluorescence, % of fluorescent control” value is reported as -0.326% [at 46 µM] (inactive).
In the case of `NNc1nnc(NN)c2ccccc12`, the “fluorescence, % of fluorescent control” value is reported as 0.281% [at 46 µM] (inactive).
For `CC(C)(C)c1n[nH]c(=S)n(N)c1=O`, the “fluorescence, % of fluorescent control” value was -0.0111% (inactive).
With `O=C(O)c1ccc(Cl)cc1Cl` the “fluorescence, % of fluorescent control” value was -0.0259% [at 95.7 µM] (inactive).
For `CCOC(=O)c1ccc(OC(=O)CCCCCN=C(N)N)cc1`, the fluorescence, % of fluorescent control was 0.226% [at 18.6 µM] (inactive).
In the case of `COc1cc(C(=S)N2CCOCC2)cc(OC)c1OC`, the “fluorescence, % of fluorescent control” value is reported as 0.0628% [at 46 µM] (inactive).
In the case of `O=C(CCN1CCN(CCO)CC1)N1c2ccccc2Sc2ccc(C(F)(F)F)cc21`, the “fluorescence, % of fluorescent control” value is reported as 0.397% [at 46 µM] (inactive).
In the case of `Nc1ccc([N+](=O)[O-])c(N)c1`, the “fluorescence, % of fluorescent control” value is reported as 0.0714% (inactive).
In the case of `Cc1ccc(C=O)cc1C`, the “fluorescence, % of fluorescent control” value is reported as 0.0913% (inactive).
For `Nc1ccc(S(=O)(=O)Nc2ccc(Cl)nn2)cc1`, the outcome was “inactive”.
With `C=Cc1ccccn1` the “fluorescence, % of fluorescent control” value was -0.239% (inactive).
For `Brc1ccc(-c2ccccc2)cc1`, the “fluorescence, % of fluorescent control” value was 0.16% (inactive).
In the case of `CC(=O)CCCCn1c(=O)c2c(ncn2C)n(C)c1=O`, the fluorescence, % of fluorescent control is reported as 0.153% [at 18.6 µM] (inactive).
In the case of `O=C(OCc1ccccc1)C(=O)OCc1ccccc1`, the “fluorescence, % of fluorescent control” value is reported as -0.381% (inactive).
With `CCCC(=O)C(C)=O` the “fluorescence, % of fluorescent control” value was 0.0616% (inactive).
In the case of `CN=C(NC#N)Nc1ccc(C2=NNC(=O)CC2C)cc1` (stereo not given), the “fluorescence, % of fluorescent control” value is reported as -0.18% [at 46 µM] (inactive).
In the case of `Cc1cccc(C)c1NC(=O)c1ccccc1C(=O)O`, the “fluorescence, % of fluorescent control” value is reported as -0.482% [at 46 µM] (inactive).
With `Cc1cc(C(C)(C)C)c(O)c(C)c1CC1=NCCN1` the “fluorescence, % of fluorescent control” value was 0.159% [at 46 µM] (inactive).
In the case of `CN1C(C)(C)CCCC1(C)C`, the “fluorescence, % of fluorescent control” value is reported as 0.222% [at 46 µM] (inactive).
In the case of `O=P(O)(O)OP(=O)(O)O`, the outcome is reported as “inactive”.
With `OCCCCC(O)CO` (stereo not given) the “fluorescence, % of fluorescent control” value was -0.162% (inactive).
With `CCCCNC1CC(C)(C)NC(C)(C)C1` the “fluorescence, % of fluorescent control” value was 0.229% (inactive).
With `CC(=O)NCc1c(I)c(NC(C)=O)c(I)c(C(=O)O)c1I` the “fluorescence, % of fluorescent control” value was -0.338% [at 46 µM] (inactive).
With `CC(S)C(=O)NCC(=O)O` (stereo not given) the “fluorescence, % of fluorescent control” value was 0.12% [at 46 µM] (inactive).
With `COC(=O)CCc1ccc(OCC(O)CNC(C)C)cc1` (stereo not given) the “fluorescence, % of fluorescent control” value was -0.559% [at 46 µM] (inactive).
% is set by controls: 0 for no effect and ±100 for the full control effect.
